In the supplement of paper PMC4166925:
± gives the standard deviation of the averaged measurements. Over roughly 33,000 sequences, “E-score (dimensionless, -0.5 to 0.5)” has its median near -0.046; the highest 2% begin near 0.36. Many of the other results were omitted from the sample, so the highest values are more common in it than they were.

test system: T1, SpTbr T-box DNA-binding domain (GST fusion); test: PBM E-score of 8-mer (E-score (dimensionless, -0.5 to 0.5)); Tbr is Tbrain of the sea star Patiria miniata (Pm) or the sea urchin Strongylocentrotus purpuratus (Sp); higher = stronger binding preference; details: the construct has about 5 more residues each side
T1 sequence: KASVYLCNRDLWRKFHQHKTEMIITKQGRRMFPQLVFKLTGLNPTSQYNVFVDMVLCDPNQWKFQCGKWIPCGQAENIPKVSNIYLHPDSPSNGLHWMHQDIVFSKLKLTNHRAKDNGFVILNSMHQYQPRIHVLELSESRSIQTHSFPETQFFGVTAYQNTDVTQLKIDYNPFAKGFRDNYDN
Description: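 Universal protein-binding microarray (Agilent AMADID 016060, 60-bp probes with a 35-bp variable region) incubated with 200 nM GST-fused Strongylocentrotus purpuratus Tbr T-box DNA-binding domain (residues 362-554) in PBS pH 7.5. Scored for every ungapped 8-mer (given with its reverse complement) as E-score (range -0.5 to 0.5; >0.45 counts as bound) and Z-score of median probe intensity. Two replicate arrays (datasets 1 and 2).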
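Also: protein at 200 nM in PBS on universal double-stranded arrays.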

Sequence | PBM E-score of 8-mer
CTGTGAAG | 0.296 ± 0.027
AACCTCAC | 0.182 ± 0.034
AGTGCGAA | 0.47263 ± 0.00019
GTGGCCAC | 0.225 ± 0.026
GCACCTTA | 0.404 ± 0.026
ACAAGTGA | 0.243 ± 0.07
CACGCCTC | 0.395 ± 0.032
CTCTGACA | 0.233 ± 0.019
CATTGTCG | 0.038 ± 0.0095
CTCGACAC | 0.3634 ± 0.0018
GGTGCGGA | 0.404 ± 0.023
ATCGCGTA | 0.13 ± 0.024
ATTCGCAC | 0.4705 ± 0.0024
GGTGACAA | 0.459 ± 0.011
GATCACAA | 0.251 ± 0.0097
ACTGGTAC | -0.0857 ± 0.01
AGAGTGTG | 0.375 ± 0.022
CCATGCGC | -0.0395 ± 0.1
GAGTTGGA | -0.0967 ± 0.023
ATTAACAG | 0.139 ± 0.014
GACTTATA | 0.0117 ± 0.031
CGCGCGAG | 0.304 ± 0.036
AGGTGTAT | 0.281 ± 0.011

Sequence | PBM E-score of 8-mer
GCGTGTTA | 0.302 ± 0.018
GACAATCC | 0.0693 ± 0.021
CAAAAAGC | 0.0694 ± 0.065
CATGAATC | 0.0324 ± 0.072
AGGCAGAC | -0.227 ± 0.0024
GACCTTGC | -0.153 ± 0.0056
ACTACTCC | -0.139 ± 0.024
GTTGCGAA | 0.393 ± 0.0099
CGGTGATA | 0.111 ± 0.0075
CTGAAGCA | -0.141 ± 0.0054
AAGTTGGT | -0.0114 ± 0.097
GATCACAC | 0.479 ± 0.01
ACCATAGC | 0.0118 ± 0.017
CCGTGTTA | 0.158 ± 0.029
ACCACCCT | 0.0155 ± 0.074
AAGCTATA | -0.0728 ± 0.05
AAGTGGGA | 0.238 ± 0.037
GTGCGAAA | 0.4765 ± 0.0018
CATTCACC | -0.0478 ± 0.011
GCCACCCA | 0.0264 ± 0.086
CCTCGCAA | 0.102 ± 0.077
GGGTGCAA | 0.271 ± 0.017
AAGTCCCA | -0.0384 ± 0.044

Sequence | PBM E-score of 8-mer
ATGTGACC | 0.169 ± 0.046
GTGTAAAC | 0.367 ± 0.02
ACCAGCTA | -0.0508 ± 0.0037
CTCGCGAA | 0.389 ± 0.012
AGGTGGAG | 0.158 ± 0.025
TGCGTTAA | 0.208 ± 0.026
GGCTAACA | 0.235 ± 0.024
CACAAGTC | 0.166 ± 0.039
CGGCGTCA | 0.223 ± 0.02
AGTCGCAG | 0.0537 ± 0.061
ATGACACA | 0.327 ± 0.033
CCCGAGGG | -0.341 ± 0.026
CCTGTGAG | 0.24582 ± 4.2e-05
AGAGCCAG | 0.0237 ± 0.035
CTGCGAAA | 0.342 ± 0.036
AGGCGCTA | 0.41 ± 0.023
CAGATGCG | -0.139 ± 0.019
CACTGAGC | 0.00197 ± 0.0073
CCTCACAA | 0.233 ± 0.0063
TACACCAA | 0.0641 ± 0.095
ACACTCCG | 0.367 ± 0.023
CCACTGCG | 0.0281 ± 0.049
GGGGAGCA | -0.25 ± 0.0084

Sequence | PBM E-score of 8-mer
AAAAAAGT | -0.074 ± 0.11
TCTCACCA | 0.372 ± 0.011
AAGGTGGT | 0.247 ± 0.033
CAGGTCGC | 0.225 ± 0.038
CTTCACAC | 0.4852 ± 0.00088
GGGGTCGA | -0.0352 ± 0.02
AGCTAGCG | 0.0935 ± 0.042
GTCGACAA | 0.275 ± 0.0098
CGTCACAC | 0.43 ± 0.011
CGTGTTTA | 0.123 ± 0.047
CGGGGCTA | -0.315 ± 0.0072
ACGTGGGC | -0.0975 ± 0.06
GGTGAGAA | 0.4745 ± 0.0016
CAGATCGA | -0.12 ± 0.014
CACCTCCG | 0.4516 ± 0.0039
CCACCACC | 0.101 ± 0.038
AATAGGTG | 0.374 ± 0.03
AGAAGTAT | -0.0503 ± 0.0051
TACTTGGA | -0.311 ± 0.035
AACCTGCC | -0.0535 ± 0.017
ATCCAATG | -0.108 ± 0.019
AGCATGGA | -0.0258 ± 0.071
CGGCCCAG | -0.2798 ± 0.0014

Sequence | PBM E-score of 8-mer
GGCAGGGA | -0.182 ± 0.062
ACGTGTGA | 0.4797 ± 0.0017
GTCACCCA | 0.203 ± 0.0083
AGTGCTCC | -0.0941 ± 0.03
CACACTCC | 0.402 ± 0.0059
AAGAGGTC | -0.128 ± 0.01
ATAGATCG | 0.0137 ± 0.011
AGGCGTGG | 0.321 ± 0.044
AGTGCGAT | 0.4291 ± 0.0025
AGGCCAAC | -0.0875 ± 0.028
CGCAACAC | 0.306 ± 0.024
CAACACGC | 0.203 ± 0.0098
TAAGGCTA | -0.149 ± 0.077
AACACTCG | 0.193 ± 0.0083
AATGTGTG | 0.4245 ± 0.0035
CTTTCACA | 0.44384 ± 0.0002
CTGCCAAG | 0.105 ± 0.03
CAAGTGCC | 0.266 ± 0.0062
AACAAGGT | 0.271 ± 0.009
